ClpP mod: qHTS Assay for Activators of ClpP | 340,000 tested, 1.9% active | ATP-dependent Clp protease proteolytic subunit (Bacillus subtilis (strain 168)), P80244 | Potency, µM (series often up to 57.5 µM), without a hit: at the highest dose activity change, negative = active | purified B. subtilis ClpP, FRET peptide cleavage, 20 min; active = well fitted falling curve with a large enough effect; inconclusive = small, poorly fitted or top-dose-only effect; inactive = no such curve, though single readings can be large or run the other way; also: the source files actives as falling curves though it sought activators and does not explain the sign; nearly all actives have a fitted effect of over 65% in size
Target sequence (P80244 whole entry, looked up): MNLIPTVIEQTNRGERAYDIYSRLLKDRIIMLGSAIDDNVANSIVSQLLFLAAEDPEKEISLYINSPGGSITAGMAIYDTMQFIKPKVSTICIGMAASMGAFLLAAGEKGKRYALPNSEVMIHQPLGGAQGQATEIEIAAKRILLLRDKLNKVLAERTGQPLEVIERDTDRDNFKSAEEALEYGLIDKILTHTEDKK
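Purified B. subtilis ClpP, 10 microg/mL final in Tris/HCl pH8 with KCl, BSA, glycerol and Tween-20, cleaved an Abz/nitrotyrosine-quenched decapeptide. Fluorescence (ex 320, em 430) was read at 0 and 20 min at room temperature. Delta was normalized to 5.8 microM ADEP and DMSO/no-enzyme controls.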
GLP1R cytotox: qHTS of GLP-1 Receptor Inverse Agonists: Cytotox Screen; HEK293 cAMP-luciferase reporter cells, luminescence, 24 h; Potency, µM (highest dose often 38.3 µM), for inactives: at the top dose activity change, negative = inhibition, hits mostly inhibitors; 410,000 tested, 0.13% active; AID 624418, 2012;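 also: loss of luciferase light is scored as toxicity; % is scaled to controls: 0 for no effect and ±100 for the full control effect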
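1536-well qHTS counterscreen of the MLSMR; 200 cells/uL, 12 h pre-incubation, 23 nL cpd, 24 h at 37 deg C 5% CO2, luciferase detection reagent, 12 min RT, luminescence. Inhibition = undesired.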
GLP-1R agonist: qHTS of GLP-1 Receptor Agonists | HEK293 GLP-1R CRE-luciferase, luminescence, 4-6 h; cells express a hypersensitive GLP-1R form | Glucagon-like peptide 1 receptor (Homo sapiens), P43220 | Potency, µM (titrated, usually from 45.6 µM), for the others: at the top dose activation, most hits filed as activators | 380,000 tested, 0.007% active; also: % of control where 0% means no effect
Target sequence (P43220 whole entry, looked up): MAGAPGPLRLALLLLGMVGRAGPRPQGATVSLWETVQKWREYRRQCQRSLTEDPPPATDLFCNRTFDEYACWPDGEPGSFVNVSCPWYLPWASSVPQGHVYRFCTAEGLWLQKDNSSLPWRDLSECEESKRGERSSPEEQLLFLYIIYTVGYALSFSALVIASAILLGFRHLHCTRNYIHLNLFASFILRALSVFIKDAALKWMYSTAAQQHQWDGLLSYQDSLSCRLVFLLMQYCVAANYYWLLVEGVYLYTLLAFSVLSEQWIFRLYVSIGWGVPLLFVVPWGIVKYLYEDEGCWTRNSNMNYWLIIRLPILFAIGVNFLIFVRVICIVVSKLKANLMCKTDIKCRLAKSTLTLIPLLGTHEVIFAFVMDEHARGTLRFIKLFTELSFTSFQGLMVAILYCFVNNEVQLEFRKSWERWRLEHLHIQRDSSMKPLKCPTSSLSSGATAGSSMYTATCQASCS
GLP1R inv ag: qHTS of GLP-1 Receptor Inverse Agonists (Inhibition Mode); HEK293 GLP-1R CRE-luciferase, luminescence, 24 h; GLP-1R form is constitutively active; Potency, µM (top dose mostly 38.3 µM), inactives show top-dose activity change, negative = inhibition, most hits filed as inhibitors; 410,000 tested, 1.6% active; AID 624417, 2012; also: % is scaled to controls: 0 for no effect and ±100 for the full control effect; nearly all actives have a fitted effect of over 55% in size
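Readout was luciferase luminescence, measured 12 min after detection reagent at room temperature. Beforehand, GLP-1R reporter HEK293 cells had sat 12 h, then received compounds for 24 hr at 37 deg C.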
The depositor's hits bear a star; i = inactive; ? = inconclusive; . = no result shown. Sampled rows, rich in hits. Any-hit rate of the full collection: about 3.2%. Unless noted, calls follow the shape of the dose curve; as a rule, active = well fitted curve in the direction sought with a large enough effect; inconclusive = small, poorly fitted or top-dose-only effect, or another doubt; inactive = no such curve, though single readings can be large; an effect the other way counts as inactive or inconclusive. Potency is read from the fitted curve at half-maximal effect.

SMILES	ClpP mod	GLP1R cytotox	GLP-1R agonist	GLP1R inv ag
CC(C)c1ccc(NC(=O)C2CCCN(S(=O)(=O)c3cccc4cccnc34)C2)cc1 (stereo not drawn)	-1.4%	-4.6%	.	?
Cn1c(SCC(=O)Nc2nc3ccccc3s2)ncc(C(=O)Nc2ccccc2)c1=O	?	-3.5%	.	10.1%
Nc1ccc2c(c1)-c1ccccc1S(=O)(=O)N2	0.3%	62.4%	-7.7%	0.0%
CC(=O)n1cc(N(C(=O)CCl)c2ccc(C)cc2)c2ccccc21	.	?	-0.7%	4.47µM*
COc1ccccc1CNC(=O)c1cc2cccc3c2n1CCS3	?	-7.3%	.	?
CCOC(=O)c1ccc(N2CCN(c3ccc(F)cc3)CC2)c(NC(=O)Nc2cccc(OC)c2)c1	28.2µM*	0.4%	-22.1%	9.0%
CCOC(=O)[C@H]1[C@H]2COc3ccc(Cl)cc3[C@@H]2N2C(=O)c3cc(Cl)ccc3NC(=O)[C@@]12C	-12.8%	?	3.5%	?
Cc1nc(C)c(C(=O)Nc2ncc([N+](=O)[O-])s2)o1	.	-6.9%	-3.2%	3.98µM*
COc1cc(CNC(=O)c2ccc(NC(=O)N3CCCCc4ccccc43)cc2)cc(OC)c1OC	-1.5%	17.7%	.	?
Cn1c(=O)c2c(ncn2CC(O)CNc2ccc(Cl)cc2)n(C)c1=O (stereo not drawn)	0.1%	-22.6%	-7.4%	2.2%
COc1cccc(CNC(=O)CN2C(=O)CSc3c2c(C)nn3-c2ccccc2)c1	-0.5%	1.2%	.	0.8%
Cc1ccc(S(=O)(=O)c2cn(Cc3ccccc3)c3cc(N4CCCCC4)c(F)cc3c2=O)cc1	?	-2.5%	.	9.5%
CCOC(=O)c1ccc(N2CCN(c3ccccc3OC)CC2)c(NC(=O)Nc2ccc(CC)cc2)c1	1.1%	-4.8%	.	2.1%
Cc1c(Cl)cccc1NC(CC(=O)c1ccccc1)C(=O)O (stereo not drawn)	25.1µM*	-15.3%	-2.3%	-29.3%
O=C(Oc1cccc2cccnc12)c1ccc2c(c1)OCCO2	-1.1%	-5.1%	11.5%	3.98µM*
COc1ccccc1C1=NOC(C)(c2sc(-c3ccc(Cl)cc3)nc2C)C1 (stereo not drawn)	?	2.6%	19.9%	-1.1%
CCCCc1c(O)c2ccccc2n(CCCC)c1=O	0.3%	4.3%	-0.2%	-3.8%
COc1cccc(-c2nnc3n2N=C(C(C)(C)C)CS3)c1	-2.6%	-21.7%	-17.7%	11.2µM*
CCOc1ccc(-c2oc3ccccc3c(=O)c2O)cc1OCC	31.6µM*	57.1%	.	-0.4%
COc1cccc(N2CC(NC(=O)c3ccco3)CC2=O)c1 (stereo not drawn)	-1.2%	5.9%	.	17.1%
COc1cccc(CN2CCC2(C)C(=O)Nc2cccc3cccnc23)c1F (stereo not drawn)	28.2µM*	-36.5%	28.5%	?
C=CCn1c(C)cc(C(=O)COc2ccc(C)nc2[N+](=O)[O-])c1C	3.98µM*	-8.3%	6.6%	?
O=C(CCl)Nc1cccc(-c2cnc3ccccc3n2)c1	-20.6%	?	-0.5%	8.91µM*
CCOC(=O)COc1c(-c2ccc(OC)cc2)oc2ccccc2c1=O	31.6µM*	-5.3%	18.0%	-7.3%
Cc1ccc(NC(=O)Cn2nnc(-c3ccccc3-n3cnnn3)n2)c(C)c1	.	-9.3%	2.9%	11.2%
SMILES	ClpP mod	GLP1R cytotox	GLP-1R agonist	GLP1R inv ag
COc1cccc(-c2ccc(C#N)c(OC(=O)c3ccc(Cl)cc3)n2)c1	-12.8%	11.7%	2.9%	0.0%
COc1cc(OC)c2c(C)c(Cl)c(=O)oc2c1	2.82µM*	-2.8%	-2.6%	33.8%
COc1cc(NS(=O)(=O)c2cc(Br)cc3c2N(C(C)=O)C(C)C3)cc(OC)c1 (stereo not drawn)	-0.4%	2.7%	.	10.1%
O=C(CCN1CCCCCC1)Nc1ccc2c(c1)OCCO2	14.1µM*	2.2%	-0.1%	5.2%
COc1ccc(OC)c(NC(=O)C2(C)CCN2Cc2cccc(OC)c2F)c1 (stereo not drawn)	-0.7%	-4.2%	-0.1%	?
Cn1c(SCC(=O)Nc2nc3ccccc3s2)ncc(C(=O)Nc2ccc(Cl)cc2)c1=O	22.4µM*	-13.8%	.	7.7%
CCN(CC)c1ccc(/C=N/NC(=O)c2ccoc2C)c(O)c1	-10.1%	50.6%	-2.9%	3.55µM*
COc1ccc(N2C(=O)c3ccccc3NC23CCC(C)CC3)cc1 (stereo not drawn)	?	7.2%	8.5%	4.7%
CCCCc1c(CCC)c(=N)c2ccccc2n1C	15.8µM*	?	2.9%	?
O=C(Nc1nnc(-c2ccc(Cl)cc2)o1)Nc1ccccc1Cl	28.2µM*	1.1%	-11.9%	9.1%
Cc1cc(N2CCCCCC2)nc2ccc(F)cc12	28.2µM*	5.2%	0.6%	?
CCOc1ccc(S(=O)(=O)NCC(c2ccco2)S(=O)(=O)c2ccc(F)cc2)cc1 (stereo not drawn)	0.2%	-7.7%	.	-24.4%
COc1cccc(-c2cc(C(F)(F)F)nc(NCc3ccc(F)cc3)n2)c1	28.2µM*	7.1%	-4.8%	?
COCCN1CC(O)=C(c2nc3ccccc3c(=O)[nH]2)C1=N	?	-2.2%	-4.7%	6.4%
Cc1ccc(NC(=S)NCCSc2ccc(Cl)cc2)c(C)c1	3.4%	?	-1.8%	10µM*
CC1CCCN(C(=O)c2ccc(OC3CCN(CCc4ccccc4)CC3)cc2)C1 (stereo not drawn)	-2.0%	?	2.6%	8.91µM*
CCc1ccc(-c2nc(SCC(=O)NCC3CCCO3)c(-c3ccc(C)cc3)[nH]2)cc1 (stereo not drawn)	31.6µM*	1.7%	.	-18.4%
CCOC(=O)c1c(C)n(-c2ccc(C)cc2)c2ccc(OCC(O)CN3CCN(C)CC3)cc12 (stereo not drawn)	-18.9%	?	17.1%	5.01µM*
COc1ccc(N=c2oc3cc(O)ccc3cc2C(=O)NCC2CCCO2)cc1 (stereo not drawn)	-19.9%	246.5%	-2.7%	0.0%
COc1ccc(S(=O)(=O)N2CCCCCC2)cc1C(=O)NCc1ccco1	.	2.5%	14.3%	-19.7%
CCN1CCN(Cc2ccc(NC(=O)c3ccc(C)c(NC(=O)c4c[nH]c5cc(C(F)(F)F)ccc5c4=O)c3)cc2C(F)(F)F)CC1	-5.5%	?	-0.4%	10µM*
Cc1ccc(C)c(C(=O)CCC(=O)NCc2ccc(Cl)cc2)c1	0.0%	-7.6%	2.6%	10µM*
Cc1cccc(/C=c2\s/c(=C\C(=O)C(C)(C)C)[nH]c2=O)c1	-1.4%	?	1.3%	8.91µM*
CCc1nc(N2CCN(C(=S)NCCCOC)CC2)c2c3c(sc2n1)CCCC3	0.5%	?	-0.9%	11.2µM*
CS(=O)(=O)c1ccc2nnn(OCC(=O)Nc3ccc(Br)cc3Br)c2c1	.	-6.3%	4.1%	10µM*
CCSc1nnc(NC(=O)c2cc(C)nc3ccccc23)s1	-2.1%	-7.2%	-2.8%	-15.0%
